Results on 13 compounds are retold here after PubChem BioAssay.

Where “and” joins values, the source holds several entries; their conditions need not be identical. Equal values may be shown once. Calls of active or inactive are those of the source.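 The calls were made as follows, unless noted: active = mean z-score across replicates of 1.96 or higher in either the MELAS or the Rieske mutant cell line; inactive = the rest.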

The nature of one experiment: viability loss with induced miR-34 in A549 – imaging, A549 dox-inducible miR-34, nuclei and caspase counts, primary screen (AID 1347080). The conditions noted are these: A549 miR-34 inducible, Hoechst nuclei count, 48 h; measured here: relative caspase fold change +Dox/-Dox.
Take `O=C(Nc1nc2cccc(-c3ccc(CN4CCS(=O)(=O)CC4)cc3)n2n1)C1CC1`: the fold change is 0.426.
On the same count and under the same terms, then `CNC(=O)c1cc(Oc2ccc(NC(=O)Nc3ccc(Cl)c(C(F)(F)F)c3)c(F)c2)ccn1`, with 0.959.
Same read-out and setting: then `Nc1cccc(-c2cc3c(Oc4cccc(O)c4)ncnc3[nH]2)c1`, with 0.507; and `CS(=O)(=O)N1CCc2c(-c3cnc(N)nc3)nc(N3CCOCC3)nc21`, with 0.485.
On the same count and under the same terms, for `CC(C)(O)CC(=O)NCCn1ccc2ncnc(Nc3ccc(Oc4cccc(C(F)(F)F)c4)c(Cl)c3)c21` the value was 0.647; for `CC(=O)Oc1cc2c(s1)CCN(C(C(=O)C1CC1)c1ccccc1F)C2` (stereo not drawn), 0.621 and 0.805.
With `Nc1ccn([C@@H]2O[C@H](CO)[C@@H](O)C2(F)F)c(=O)n1`, the fold change worked out at 2.54.
As for `COc1cc2ncnc(Nc3cccc(Cl)c3)c2cc1OC`, the fold change was 0.693 and 0.941 and 0.779.
The same measure, in the same setting: then `CNC(=O)c1cc(COc2nnc(Nc3ccc(Cl)cc3)c3ccoc23)ccn1`, with 0.896.

Still in this experiment, the particulars now being: A549 miR-34 inducible, Hoechst nuclei count, 48 h; measured here: total cells with miR-34 induction; stronger effect = lower value.
`O=C(Nc1nc2cccc(-c3ccc(CN4CCS(=O)(=O)CC4)cc3)n2n1)C1CC1` registered a cell count of 6290.
The compound `CNC(=O)c1cc(Oc2ccc(NC(=O)Nc3ccc(Cl)c(C(F)(F)F)c3)c(F)c2)ccn1` displayed a cell count of 2520.
On the same count and under the same terms, for `Nc1cccc(-c2cc3c(Oc4cccc(O)c4)ncnc3[nH]2)c1` the value was 1790.
For the compound `CS(=O)(=O)N1CCc2c(-c3cnc(N)nc3)nc(N3CCOCC3)nc21`, the cell count amounted to 3180.
Turning to `CC(C)(O)CC(=O)NCCn1ccc2ncnc(Nc3ccc(Oc4cccc(C(F)(F)F)c4)c(Cl)c3)c21`, the cell count was 8120.
For the compound `CC(=O)Oc1cc2c(s1)CCN(C(C(=O)C1CC1)c1ccccc1F)C2` (stereo not drawn), the cell count is 7600 and 7230.
In turn, `Nc1ccn([C@@H]2O[C@H](CO)[C@@H](O)C2(F)F)c(=O)n1` had a cell count of 2200.
Turning to `COc1cc2ncnc(Nc3cccc(Cl)c3)c2cc1OC`, the cell count is 2650 and 1830 and 6990.
Same read-out and setting: then `CNC(=O)c1cc(COc2nnc(Nc3ccc(Cl)cc3)c3ccoc23)ccn1`, with 5140.

Staying with this experiment, now noted: A549 miR-34 inducible, Hoechst nuclei count, 48 h; measured here: total cells without miR-34 induction.
`O=C(Nc1nc2cccc(-c3ccc(CN4CCS(=O)(=O)CC4)cc3)n2n1)C1CC1` returned a cell count of 6810.
`CNC(=O)c1cc(Oc2ccc(NC(=O)Nc3ccc(Cl)c(C(F)(F)F)c3)c(F)c2)ccn1` had a cell count of 2900.
For `Nc1cccc(-c2cc3c(Oc4cccc(O)c4)ncnc3[nH]2)c1`, the cell count amounted to 1240.
`CS(=O)(=O)N1CCc2c(-c3cnc(N)nc3)nc(N3CCOCC3)nc21` had a cell count of 3180.
With `CC(C)(O)CC(=O)NCCn1ccc2ncnc(Nc3ccc(Oc4cccc(C(F)(F)F)c4)c(Cl)c3)c21`, the cell count worked out at 8420.
On the same count and under the same terms, for `CC(=O)Oc1cc2c(s1)CCN(C(C(=O)C1CC1)c1ccccc1F)C2` (stereo not drawn) the value was 8520 and 7750; for `Nc1ccn([C@@H]2O[C@H](CO)[C@@H](O)C2(F)F)c(=O)n1`, 2720; for `COc1cc2ncnc(Nc3cccc(Cl)c3)c2cc1OC`, 2060 and 1800 and 7760.
Same read-out and setting: then `CNC(=O)c1cc(COc2nnc(Nc3ccc(Cl)cc3)c3ccoc23)ccn1`, with 5820.

The next experiment can be described thus: compounds altering HSF1 focus formation in cells – imaging, Selleck Cancer Library (AID 1347162; in the data active = plate-normalised HSF1 focus index below about 0.46). The conditions noted are these: human cells, HSF1 nuclear foci imaging, at 10 µM; SSMD: measured here: HSF1 foci SSMD mean; cell count: measured here: cell number; plate-normalised HSF1 focus index: stronger effect = lower value.
As for `OCCn1cc(-c2ccc3c(c2)CC/C3=N\O)c(-c2ccncc2)n1`, the plate-normalised HSF1 focus index is 1.09 (inactive), the SSMD turned out to be 1.73 and the cell count turned out to be 6750.
With `COc1ccc(-c2cc3nccn3c(Nc3ncccc3C(N)=O)n2)cc1OC`, the SSMD was -0.302, the plate-normalised HSF1 focus index is 0.994 (inactive) and the cell count was determined as 6940.
In the same order, the values of `CS(=O)(=O)N1CCc2c(-c3cnc(N)nc3)nc(N3CCOCC3)nc21` are -3.29, 0.883 (inactive) and 7210.
As to `O=C1[C@H](Cc2ccc(O)cc2)N2C(=O)CCN(C(=O)NCc3ccccc3)[C@H]2CN1Cc1cccc2ccccc12`, the plate-normalised HSF1 focus index was 1.09 (inactive), the cell count amounted to 6950 and the SSMD was 1.66.
Regarding `CNC(=O)c1cc(COc2nnc(Nc3ccc(Cl)cc3)c3ccoc23)ccn1`, the plate-normalised HSF1 focus index was 0.266 (active), the cell count was determined as 4310 and the SSMD was -14.1.
For the compound `CC(C)=CCC/C(C)=C/CC/C(C)=C/CSc1ccccc1C(=O)O`, the SSMD was 2.56, the cell count was determined as 6790 and the plate-normalised HSF1 focus index was 1.15 (inactive).

A further experiment can be described thus: MELAS cybrid and Rieske KO viability enhancers – cell-based, MELAS cybrids, Rieske KO mouse fibroblasts, CellTiter-Glo, primary screen (AID 1508586).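 Also: z relative to plate mean and SD of compound and empty wells.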 As to conditions: MELAS cybrid survival, low glucose, CellTiter-Glo 48 h; stronger effect = higher value.
On to `O=C(Nc1nc2cccc(-c3ccc(CN4CCS(=O)(=O)CC4)cc3)n2n1)C1CC1`, for which the z-score is -0.57 (inactive).
Same read-out and setting: then `CNC(=O)c1cc(Oc2ccc(NC(=O)Nc3ccc(Cl)c(C(F)(F)F)c3)c(F)c2)ccn1`, with -0.38 (inactive); and `Nc1cccc(-c2cc3c(Oc4cccc(O)c4)ncnc3[nH]2)c1`, with 0.0499 (inactive); and `CS(=O)(=O)N1CCc2c(-c3cnc(N)nc3)nc(N3CCOCC3)nc21`, with 3.23 (active).
Take `CC(C)(O)CC(=O)NCCn1ccc2ncnc(Nc3ccc(Oc4cccc(C(F)(F)F)c4)c(Cl)c3)c21`: the z-score is -0.328 (inactive).
`CC(=O)Oc1cc2c(s1)CCN(C(C(=O)C1CC1)c1ccccc1F)C2` (stereo not drawn): the z-score was -1.04 (inactive) and -0.446 (inactive).
With `Nc1ccn([C@@H]2O[C@H](CO)[C@@H](O)C2(F)F)c(=O)n1`, the z-score was 0.323 and -0.775.
Still for that read-out and setting: for `COc1cc2ncnc(Nc3cccc(Cl)c3)c2cc1OC` the value was -0.433 (inactive).
`CNC(=O)c1cc(COc2nnc(Nc3ccc(Cl)cc3)c3ccoc23)ccn1`: the z-score is -0.151 (inactive).

Still in this experiment, the particulars now being: Rieske KO mouse fibroblast survival, low glucose, CellTiter-Glo 72 h.
For `O=C(Nc1nc2cccc(-c3ccc(CN4CCS(=O)(=O)CC4)cc3)n2n1)C1CC1`, the z-score was -1.33.
Same read-out and setting: for `CNC(=O)c1cc(Oc2ccc(NC(=O)Nc3ccc(Cl)c(C(F)(F)F)c3)c(F)c2)ccn1` the value was 1.02; for `Nc1cccc(-c2cc3c(Oc4cccc(O)c4)ncnc3[nH]2)c1`, -2.88; for `CS(=O)(=O)N1CCc2c(-c3cnc(N)nc3)nc(N3CCOCC3)nc21`, -1.3.
The same measure, in the same setting: then `CC(C)(O)CC(=O)NCCn1ccc2ncnc(Nc3ccc(Oc4cccc(C(F)(F)F)c4)c(Cl)c3)c21`, with 0.83; and `CC(=O)Oc1cc2c(s1)CCN(C(C(=O)C1CC1)c1ccccc1F)C2` (stereo not drawn), with -0.245 and 0.545; and `Nc1ccn([C@@H]2O[C@H](CO)[C@@H](O)C2(F)F)c(=O)n1`, with 10.5 and 7.93.
Consider `COc1cc2ncnc(Nc3cccc(Cl)c3)c2cc1OC`, for which the z-score stood at 0.126.
For the compound `CNC(=O)c1cc(COc2nnc(Nc3ccc(Cl)cc3)c3ccoc23)ccn1`, the z-score was 0.512.
